The panel holds about 83,000 compounds, 20% with a hit somewhere; the sample as a whole holds those more often.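 A percent growth of 40 corresponds to 60% growth inhibition; 0 means no net growth; -100 means all cells died. Active threshold: below 10.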 Active and inactive are the calls of the source.

The subject of one assay is ACHN renal. The assay can be described thus: NCI-60 one-dose screen, 48 h (100 = growth as untreated, 0 = no growth, -100 = all killed). Conditions: 10 µM unless noted.
As to `C=CCn1cc(-c2nc3ccccc3s2)c2cc(-c3ccc4c5c(cccc35)C(=O)N(N)C4=O)ccc21`, the growth is 92% (inactive).
On the same count and under the same terms, the same measure for `CCOC(=O)CNP(=O)(OC[C@@H](Cc1ccccc1)NC(=O)c1cc2ccccc2s1)Oc1ccccc1` (stereo partly specified): 99.9% (inactive).
For the compound `CCC(=C(c1ccc(OCCN2CCCC2)cc1)c1ccc(OCCN2CCCC2)cc1)c1ccc(Cl)cc1`, the growth was -84.6% (active).
The same measure, in the same setting: then `Oc1c(Cl)cc(Cl)c2ccc(Cn3cc(-c4ccc(C(F)(F)F)cc4)nn3)nc12`, with 36.7% (inactive); and `O=C(NCCCCNC(=O)OCc1ccc2c(Cl)cc(Cl)c(O)c2n1)OCc1ccc2c(Cl)cc(Cl)c(O)c2n1`, with 26.2% (inactive); and `CCN(CC)CCNC(=O)c1cn2ncnc(Oc3ccc(NC(=O)Nc4ccc(Cl)c(C(F)(F)F)c4)c(F)c3)c2c1C`, with -44.5% (active).

Another assay has as its system CAKI-1 renal. Described as above. Particulars: 10 µM unless noted.
On to `COc1cc(OC)cc(C2=C3CC[C@@H]4[C@H](CC[C@]5(C)C(=O)CC[C@@H]45)C3=CC3C(O)c4cccnc4N4C(=O)COC234)c1` (stereo partly specified), for which the growth is 86.6% (inactive).
Regarding `CC(=O)Cc1nsc(NC(=O)c2cc(-c3cc(Cl)cc(Cl)c3)oc2C)n1`, the growth is 90.8% (inactive).
The same measure, in the same setting: then `CCOC(=O)c1cn2ncnc(Oc3ccc(NC(=O)NC4CCCCC4)c(Cl)c3)c2c1C`, with 85% (inactive); and `Cc1nnc(NC(=O)c2nc(S(=O)(=O)Cc3ccc(F)cc3)ncc2Cl)s1`, with -86.3% (active).
The same measure, in the same setting: the same measure for `C#CCOc1ccc2ncnc(Nc3ccc(NC(=O)CCl)cc3)c2c1`: 35.8% (inactive).
The same measure, in the same setting: then `CCOC(=O)C#Cc1c(C(=O)OCC)nnn1[C@@H]1O[C@H](CO)[C@H]2OC3(CCCCC3)O[C@H]21`, with -99.7% (active); and `C/C(=N/O)c1ccc(F)cc1`, with 61% (inactive); and `CCOC(=O)Cn1c(O)c(N=Nc2ccc(S(N)(=O)=O)cc2)c2cc(Br)ccc21`, with 86.4% (inactive).
Consider `Cc1nc(N2CCOCC2)sc1S(N)(=O)=O`, for which the growth is 96.9% (inactive).
Consider `COc1ccc(OC)c(C(=O)/C=C/c2cc3c(c(OC)c2OC)OCO3)c1`, for which the growth is 52% (inactive).
Regarding `O=c1oc2ccccc2cc1C1=NN=C(SCc2ccccc2)SC1`, the growth is 87.4% (inactive).
On the same count and under the same terms, then `COc1ccc(C(=S)N2CCN(c3ccccc3Cl)CC2)cc1OC`, with 91.8% (inactive); and `Cc1ccc(/C=C2\CN(C(=O)OC(C)(C)C)C/C(=C\c3ccc(C)cc3)C2=O)cc1`, with 61% (inactive); and `O=C(Nc1nn(-c2ccc(Cl)cc2Cl)nc1-c1ccccc1)c1ccccc1`, with 85.1% (inactive).
Take `CCN(CC)c1ccc(/C=C/C(=O)c2ccc(Nc3nc(Nc4ccccc4)nc(Nc4ccccc4)n3)cc2)cc1`: the growth was 44% (inactive).
As to `COC(=O)[C@H]1CCCN1C[C@@H](O)CN1C(=O)/C(=C\c2cc(OC)c(OC)c(OC)c2)c2ccccc21`, the growth was 93.1% (inactive).
On the same count and under the same terms, the same measure for `CN(C)c1ccc(Nc2cc(-c3cccc(OC(F)(F)F)c3)nc3ccc(N4CCCC4)cc23)cc1`: 89.6% (inactive); for `O=C(Nc1cc(Cl)ccc1O)c1ccc(Nc2ccnc(C(F)(F)F)c2)cc1`: 58.7% (inactive); for `COc1cc(OC)c2sc(-c3ccc(-n4cncc4-c4ccc(OC)c(OC)c4)cc3)nc2c1`: 8.81% (active).
As to `O=C1c2cccnc2C(=O)c2c1c(C(=O)NCCCN1CCCCC1)c1ccccn21`, the growth was -14.6% (active).
With `CCOC(=O)c1ccc2[nH]c(O)c(C(=Nc3ccc(N(C)C(=O)CN4CCN(C)CC4)cc3)c3ccccc3)c2c1`, the growth is -0.635% (active).
Still for that read-out and setting: then `CCN1C(=O)N(CC)C2C1NN=c1s/c(=C\c3cccc([N+](=O)[O-])c3)c(=O)n12` (stereo unspecified), with 25.7% (inactive); and `CC1=C(Nc2ccc(N3CCN(C)CC3)cc2)C(=O)c2cncnc2C1=O`, with 87.9% (inactive); and `O=C1Nc2ccc(Br)cc2/C1=N/c1n[nH]c(=S)s1`, with 74.6% (inactive).
Same read-out and setting: the same measure for `CCN(c1ccc(Cl)cc1)c1nc(-c2ccc([N+](=O)[O-])cc2)cs1`: 79.6% (inactive); for `C=C(C)[C@@H]1CC[C@]2(C)[C@H](CC=C3[C@@H]4[C@H](C)[C@@H](C)CC[C@]4(CO)CC[C@]32C)[C@@]1(C)CCCN`: 22.4% (inactive); for `O=C(/C=C(/C=C/c1cccc2[nH]ccc12)OB(F)F)/C=C/c1cccc2[nH]ccc12`: -73.6% (active).
Still for that read-out and setting: the same measure for `CCN1CC(=O)N(/N=C2\C(=O)Nc3ccccc32)C1=S`: 59% (inactive).
For the compound `CCN1CCN(c2cc(C(=O)Nc3nc(-c4cc(OC)c(OC)c(OC)c4)cs3)cc(C(F)(F)F)c2)CC1`, the growth was 84% (inactive).
For the compound `COc1ccc(-c2nc(/C=C3\SC(=NCc4ccccc4)NC3=O)c3ccccn23)cc1`, the growth was 3.18% (active).
Still for that read-out and setting: the same measure for `CCOC(=O)C(=Cc1cccc(Br)c1)C(=O)OCC`: 59.4% (inactive); for `N#CC1=C(N)Oc2c(sc3c(F)cccc23)C1c1ccc(F)cc1` (stereo unspecified): 29.1% (inactive); for `CCOc1nc(-c2ccccc2)cc2c(O)c(C(=O)NN)[nH]c(=O)c12`: 109% (inactive).
The same measure, in the same setting: the same measure for `O=C1c2cccc(NCCN=Cc3cc(O)ccc3O)c2C(=O)c2c(NCCN=Cc3cc(O)ccc3O)cccc21`: -37.1% (active).
On the same count and under the same terms, the same measure for `C=CCn1cc(-c2nc3ccccc3s2)c2cc(-c3ccc4c5c(cccc35)C(=O)N(N)C4=O)ccc21`: 75.1% (inactive); for `CCOC(=O)CNP(=O)(OC[C@@H](Cc1ccccc1)NC(=O)c1cc2ccccc2s1)Oc1ccccc1` (stereo partly specified): 70.6% (inactive).
In the case of `CCC(=C(c1ccc(OCCN2CCCC2)cc1)c1ccc(OCCN2CCCC2)cc1)c1ccc(Cl)cc1`, the growth is -58.7% (active).
`Oc1c(Cl)cc(Cl)c2ccc(Cn3cc(-c4ccc(C(F)(F)F)cc4)nn3)nc12`: the growth is 21% (inactive).
Same read-out and setting: the same measure for `O=C(NCCCCNC(=O)OCc1ccc2c(Cl)cc(Cl)c(O)c2n1)OCc1ccc2c(Cl)cc(Cl)c(O)c2n1`: 13.1% (inactive).
On the same count and under the same terms, then `CCN(CC)CCNC(=O)c1cn2ncnc(Oc3ccc(NC(=O)Nc4ccc(Cl)c(C(F)(F)F)c4)c(F)c3)c2c1C`, with 39.6% (inactive).

The values are drawn from PubChem BioAssay (NCI).
